The supplement of paper PMC12819154, “High-throughput peptide-centric local stability assay extends protein–ligand identification to membrane proteins, tissues and bacteria” (Nature Structural & Molecular Biology, 2025)

Compound: CN[C@@H]1C[C@H]2O[C@@](C)([C@@H]1OC)n1c3ccccc3c3c4c(c5c6ccccc6n2c5c31)C(=O)NC4 [staurosporine]
Assay: log2 fold change of tryptic peptide abundance, ligand vs vehicle (limited proteolysis) (log2 ratio); higher = more trypsin-susceptible (destabilized)
Settings: ligand concentration: 20 uM; sample: K562 cleared lysate; digestion: 4 min, 22 C (HT-PELSA RT4min, Orbitrap Astral)

Chain of UniProt O43353 (O43353 whole entry): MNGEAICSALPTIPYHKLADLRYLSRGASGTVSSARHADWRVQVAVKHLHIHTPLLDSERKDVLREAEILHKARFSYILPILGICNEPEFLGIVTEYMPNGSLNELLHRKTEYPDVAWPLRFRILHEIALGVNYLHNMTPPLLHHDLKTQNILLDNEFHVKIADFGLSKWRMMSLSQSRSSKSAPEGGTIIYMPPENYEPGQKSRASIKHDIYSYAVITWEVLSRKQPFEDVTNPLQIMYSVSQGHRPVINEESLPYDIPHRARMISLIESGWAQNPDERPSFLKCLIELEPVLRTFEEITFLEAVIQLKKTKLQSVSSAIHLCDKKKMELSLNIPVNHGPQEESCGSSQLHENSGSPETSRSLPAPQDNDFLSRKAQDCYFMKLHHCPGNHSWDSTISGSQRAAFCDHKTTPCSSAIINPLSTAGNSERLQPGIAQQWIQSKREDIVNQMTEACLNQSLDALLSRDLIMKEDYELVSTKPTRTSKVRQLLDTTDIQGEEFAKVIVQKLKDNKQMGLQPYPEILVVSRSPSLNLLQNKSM
Chain of UniProt O95067 (O95067 whole entry): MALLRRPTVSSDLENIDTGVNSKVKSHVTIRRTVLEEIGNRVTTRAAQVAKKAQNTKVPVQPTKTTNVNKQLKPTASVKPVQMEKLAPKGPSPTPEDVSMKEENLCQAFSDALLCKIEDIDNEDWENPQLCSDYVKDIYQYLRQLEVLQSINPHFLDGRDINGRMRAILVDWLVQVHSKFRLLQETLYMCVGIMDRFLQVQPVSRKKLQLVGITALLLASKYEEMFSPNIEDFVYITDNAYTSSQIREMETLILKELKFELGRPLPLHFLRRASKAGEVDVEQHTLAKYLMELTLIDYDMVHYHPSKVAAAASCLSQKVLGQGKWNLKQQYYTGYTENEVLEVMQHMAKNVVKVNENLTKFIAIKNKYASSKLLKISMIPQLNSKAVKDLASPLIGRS
Chain of UniProt Q9Y2W1 (Q9Y2W1 whole entry): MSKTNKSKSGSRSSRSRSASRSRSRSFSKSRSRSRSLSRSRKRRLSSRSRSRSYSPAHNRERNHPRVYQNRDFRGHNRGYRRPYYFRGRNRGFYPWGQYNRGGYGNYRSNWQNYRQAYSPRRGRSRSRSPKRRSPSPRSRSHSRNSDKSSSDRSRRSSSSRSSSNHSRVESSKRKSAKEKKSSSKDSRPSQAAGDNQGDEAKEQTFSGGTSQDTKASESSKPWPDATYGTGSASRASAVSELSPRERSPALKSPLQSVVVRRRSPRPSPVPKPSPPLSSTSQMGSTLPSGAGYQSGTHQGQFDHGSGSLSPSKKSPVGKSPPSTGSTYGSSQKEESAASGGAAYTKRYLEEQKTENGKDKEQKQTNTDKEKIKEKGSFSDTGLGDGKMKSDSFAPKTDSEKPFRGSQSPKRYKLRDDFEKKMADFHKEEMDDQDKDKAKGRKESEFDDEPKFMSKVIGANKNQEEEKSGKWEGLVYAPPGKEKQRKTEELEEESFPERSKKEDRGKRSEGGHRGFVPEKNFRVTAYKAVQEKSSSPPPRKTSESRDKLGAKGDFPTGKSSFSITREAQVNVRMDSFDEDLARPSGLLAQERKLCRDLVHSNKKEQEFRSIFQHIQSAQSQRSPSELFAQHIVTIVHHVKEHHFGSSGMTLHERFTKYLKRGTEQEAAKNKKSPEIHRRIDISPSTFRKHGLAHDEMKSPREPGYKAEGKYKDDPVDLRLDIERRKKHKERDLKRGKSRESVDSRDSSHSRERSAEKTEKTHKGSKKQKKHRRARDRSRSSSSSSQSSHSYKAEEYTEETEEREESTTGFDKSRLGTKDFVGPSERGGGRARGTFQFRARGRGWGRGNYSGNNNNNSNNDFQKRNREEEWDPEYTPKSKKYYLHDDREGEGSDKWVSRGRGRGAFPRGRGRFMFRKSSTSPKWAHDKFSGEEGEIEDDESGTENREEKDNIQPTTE
Chain of UniProt Q96BR1 (Q96BR1 whole entry): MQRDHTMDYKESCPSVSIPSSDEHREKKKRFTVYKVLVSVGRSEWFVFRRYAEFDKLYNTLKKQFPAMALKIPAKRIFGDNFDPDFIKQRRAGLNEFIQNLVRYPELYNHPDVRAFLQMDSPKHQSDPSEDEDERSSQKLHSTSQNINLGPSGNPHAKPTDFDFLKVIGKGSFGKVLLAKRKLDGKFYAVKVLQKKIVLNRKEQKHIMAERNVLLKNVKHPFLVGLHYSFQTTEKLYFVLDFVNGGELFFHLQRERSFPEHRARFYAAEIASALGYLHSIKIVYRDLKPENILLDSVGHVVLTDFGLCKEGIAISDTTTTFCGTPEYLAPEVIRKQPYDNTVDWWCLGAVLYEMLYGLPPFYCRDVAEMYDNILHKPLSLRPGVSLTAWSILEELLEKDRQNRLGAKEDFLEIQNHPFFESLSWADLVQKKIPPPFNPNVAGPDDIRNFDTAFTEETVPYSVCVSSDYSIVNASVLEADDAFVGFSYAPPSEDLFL
Chain of UniProt Q10713 (Q10713 whole entry): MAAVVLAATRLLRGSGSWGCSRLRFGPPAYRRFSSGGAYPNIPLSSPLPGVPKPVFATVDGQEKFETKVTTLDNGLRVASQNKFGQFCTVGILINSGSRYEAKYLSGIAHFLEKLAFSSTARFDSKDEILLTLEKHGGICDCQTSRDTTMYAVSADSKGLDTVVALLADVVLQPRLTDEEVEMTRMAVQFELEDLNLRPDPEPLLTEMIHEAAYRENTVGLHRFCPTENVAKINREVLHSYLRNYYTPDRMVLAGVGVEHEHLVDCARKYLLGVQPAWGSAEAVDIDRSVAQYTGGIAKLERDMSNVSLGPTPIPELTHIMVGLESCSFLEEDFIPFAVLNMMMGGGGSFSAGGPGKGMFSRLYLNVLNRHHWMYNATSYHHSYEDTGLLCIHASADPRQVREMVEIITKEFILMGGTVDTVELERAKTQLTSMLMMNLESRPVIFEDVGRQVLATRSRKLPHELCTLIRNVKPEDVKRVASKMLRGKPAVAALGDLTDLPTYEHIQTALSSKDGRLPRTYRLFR
Chain of UniProt Q00537 (Q00537 whole entry, looked up): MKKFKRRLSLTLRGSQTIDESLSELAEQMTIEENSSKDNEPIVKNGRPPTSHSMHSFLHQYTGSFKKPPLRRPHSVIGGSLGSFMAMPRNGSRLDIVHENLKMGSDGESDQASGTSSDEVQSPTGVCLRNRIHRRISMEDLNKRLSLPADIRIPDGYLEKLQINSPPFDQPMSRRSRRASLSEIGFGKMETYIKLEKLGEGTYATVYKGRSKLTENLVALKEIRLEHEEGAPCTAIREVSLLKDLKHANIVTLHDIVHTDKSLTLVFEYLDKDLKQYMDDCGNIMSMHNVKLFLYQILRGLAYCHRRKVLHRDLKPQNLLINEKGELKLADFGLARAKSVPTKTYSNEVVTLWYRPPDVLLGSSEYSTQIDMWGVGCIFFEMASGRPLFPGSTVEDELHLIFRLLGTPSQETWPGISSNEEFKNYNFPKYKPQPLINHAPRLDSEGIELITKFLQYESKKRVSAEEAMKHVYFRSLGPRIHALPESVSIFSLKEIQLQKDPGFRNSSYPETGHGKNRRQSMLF
Chain of UniProt Q9BVG4 (Q9BVG4 whole entry): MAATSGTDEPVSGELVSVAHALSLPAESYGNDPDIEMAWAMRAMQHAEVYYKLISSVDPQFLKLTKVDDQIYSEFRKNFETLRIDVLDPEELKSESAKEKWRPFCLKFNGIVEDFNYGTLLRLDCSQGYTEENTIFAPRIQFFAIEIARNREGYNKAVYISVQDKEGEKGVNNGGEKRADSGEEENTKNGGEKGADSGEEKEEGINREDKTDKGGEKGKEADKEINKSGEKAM
Chain of UniProt P08670 (P08670 whole entry): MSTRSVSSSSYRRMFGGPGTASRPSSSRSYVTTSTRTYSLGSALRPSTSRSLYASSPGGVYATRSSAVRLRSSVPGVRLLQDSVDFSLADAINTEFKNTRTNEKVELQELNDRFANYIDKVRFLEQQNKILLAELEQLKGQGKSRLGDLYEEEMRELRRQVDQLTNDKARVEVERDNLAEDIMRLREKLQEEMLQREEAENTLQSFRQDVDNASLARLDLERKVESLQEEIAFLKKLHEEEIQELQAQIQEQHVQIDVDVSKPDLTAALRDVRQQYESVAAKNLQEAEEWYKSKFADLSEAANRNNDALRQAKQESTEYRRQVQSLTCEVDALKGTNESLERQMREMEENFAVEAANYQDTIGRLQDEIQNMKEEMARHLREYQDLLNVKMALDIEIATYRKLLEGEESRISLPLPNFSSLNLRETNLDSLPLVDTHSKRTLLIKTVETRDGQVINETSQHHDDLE
Chain of UniProt P45983 (P45983 whole entry): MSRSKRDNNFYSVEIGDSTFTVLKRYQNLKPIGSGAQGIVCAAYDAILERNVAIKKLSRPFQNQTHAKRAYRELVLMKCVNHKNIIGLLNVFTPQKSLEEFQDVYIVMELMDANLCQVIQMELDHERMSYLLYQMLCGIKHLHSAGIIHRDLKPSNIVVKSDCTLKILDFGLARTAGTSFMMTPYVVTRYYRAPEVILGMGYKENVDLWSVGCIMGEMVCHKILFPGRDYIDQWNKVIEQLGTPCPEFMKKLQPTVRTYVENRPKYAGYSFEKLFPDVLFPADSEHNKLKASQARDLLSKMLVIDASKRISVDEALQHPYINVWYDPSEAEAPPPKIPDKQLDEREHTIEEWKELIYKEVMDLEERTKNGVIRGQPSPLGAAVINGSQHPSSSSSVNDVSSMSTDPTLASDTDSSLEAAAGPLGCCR
Chain of UniProt Q96EV8 (Q96EV8 whole entry): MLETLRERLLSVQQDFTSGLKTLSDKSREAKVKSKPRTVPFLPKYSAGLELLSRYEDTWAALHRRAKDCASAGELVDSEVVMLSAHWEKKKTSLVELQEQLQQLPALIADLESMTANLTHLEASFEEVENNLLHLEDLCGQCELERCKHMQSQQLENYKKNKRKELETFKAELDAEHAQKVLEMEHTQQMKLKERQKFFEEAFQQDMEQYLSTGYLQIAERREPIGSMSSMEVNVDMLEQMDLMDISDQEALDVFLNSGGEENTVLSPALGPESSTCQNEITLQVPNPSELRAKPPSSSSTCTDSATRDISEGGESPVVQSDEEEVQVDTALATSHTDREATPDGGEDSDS

Target	log2 fold change
UniProt Q9H9C1 (peptide sequence: LLLDLFR, peptide start residue: 239)	-1.26
UniProt Q9NSY1 (peptide sequence: DGVNVVEEEIKK, peptide start residue: 212)	-4.3
CDK9 (peptide sequence: EGFPITALR, peptide start residue: 57) (UniProt P50750)	-1.73
DTNBP1 (peptide sequence: YEDTWAALHRR, peptide start residue: 55) (UniProt Q96EV8)	-0.512
ARAF (peptide sequence: IGTGSFGTVFR, peptide start residue: 316) (UniProt P10398)	0.439
UniProt Q9BVG4 (peptide sequence: LISSVDPQFLK, peptide start residue: 53)	-0.658
RPL18A (peptide sequence: ARAHSIQIMKVEEIAASK, peptide start residue: 119) (UniProt Q02543)	0.524
MED12 (peptide sequence: NVSFNPAK, peptide start residue: 61) (UniProt Q93074)	0.555
UniProt Q13131 (peptide sequence: VGKHELTGHK, peptide start residue: 43)	-5
PMPCA (peptide sequence: LYLNVLNR, peptide start residue: 363) (UniProt Q10713)	-0.407
RPL5 (peptide sequence: GAVDGGLSIPHSTK, peptide start residue: 165) (UniProt P46777)	0.307
SRM (peptide sequence: AAFVLPEFAR, peptide start residue: 286) (UniProt P19623)	0.362
VIM (peptide sequence: MFGGPGTASRPSSSR, peptide start residue: 14) (UniProt P08670)	0.344
UniProt P51812 (peptide sequence: DILVEVNHPFIVK, peptide start residue: 120)	-0.86
DDX41 (peptide sequence: TDEVPAGGSR, peptide start residue: 13) (UniProt Q9UJV9)	0.553
RIPK2 (peptide sequence: KTEYPDVAWPLR, peptide start residue: 110) (UniProt O43353)	-0.494
UniProt P27448 (peptide sequence: NSIASCADEQPHIGNYR, peptide start residue: 41)	-2.82
LAMA5 (peptide sequence: TFQLDTAVDRPCAR, peptide start residue: 2918) (UniProt O15230)	1.14
UniProt P45983 (peptide sequence: MLVIDASK, peptide start residue: 301)	-1.77

Target	log2 fold change
PITPNB (peptide sequence: GTSAADV, peptide start residue: 265) (UniProt P48739)	0.354
CCNB2 (peptide sequence: VAAAASCLSQK, peptide start residue: 308) (UniProt O95067)	-1.57
UniProt Q00537 (peptide sequence: LGEGTYATVYK, peptide start residue: 171)	-2.88
UniProt P60842 (peptide sequence: ATQALVLAPTR, peptide start residue: 100)	0.334
BRAF (peptide sequence: GYLSPDLSK, peptide start residue: 525) (UniProt P15056)	0.499
POLR3A (peptide sequence: ISHICFGMK, peptide start residue: 15) (UniProt O14802)	0.539
UniProt Q15208 (peptide sequence: VMEEEGLKDEEKR, peptide start residue: 51)	0.382
PRDX1 (peptide sequence: KQGGLGPMNIPLVSDPKR, peptide start residue: 93) (UniProt Q06830)	0.253
CHD4 (peptide sequence: SDSEGSDYTPGK, peptide start residue: 103) (UniProt Q14839)	1.11
UniProt Q02040 (peptide sequence: STMDFIR, peptide start residue: 72)	0.414
THRAP3 (peptide sequence: SYSPAHNR, peptide start residue: 53) (UniProt Q9Y2W1)	2.27
RFESD (peptide sequence: EYSSVCVGREDDIK, peptide start residue: 14) (UniProt Q8TAC1)	0.768
SGK3 (peptide sequence: FYAAEIASALGYLHSIK, peptide start residue: 265) (UniProt Q96BR1)	-1.54
MOB2 (peptide sequence: ITDFQFK, peptide start residue: 35) (UniProt Q70IA6)	0.834
NUP188 (peptide sequence: HTLNPEETSSVVR, peptide start residue: 331) (UniProt Q5SRE5)	1.1
SRRM2 (peptide sequence: SLSYSPVER, peptide start residue: 2690) (UniProt Q9UQ35)	0.244
EIF2AK4 (peptide sequence: DLKPVNIFLDSDDHVK, peptide start residue: 848) (UniProt Q9P2K8)	-1.33
FER (peptide sequence: NCLVGENNVLK, peptide start residue: 689) (UniProt P16591)	-0.84
